Measurements as given in PubChem BioAssay (NCI).
About 79,000 compounds went through this panel and 15% of them were active in at least one assay; those are over-represented in the sample as a whole. Calls of active or inactive are those of the source. Cut-off read from the data, not from the text of the source: active = growth inhibition above about 70%; inactive = the rest.

Assays:
[1] = NCI Yeast Anticancer Drug Screen. Data for the mec2-1 strain (AID 157); settings: S. cerevisiae mec2-1 strain, hits give high values
How it was run: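 Compounds were applied to mec2-1 yeast cells. Their growth was then compared with that of vehicle-treated cultures to give growth inhibition.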

[2] = NCI Yeast Anticancer Drug Screen. Data for the rad14 strain (AID 159);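 note: 0% = growth of vehicle-treated control cultures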; settings: S. cerevisiae rad14 strain growth inhibition, hits give high values
How it was run: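 Here, inhibition of yeast growth was measured after compound exposure, using a strain with a genetic defect in DNA damage repair and vehicle-treated cultures as the reference.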

[3] = NCI Yeast Anticancer Drug Screen. Data for the sgs1 mgt1 strain (AID 161);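 note: 0% = growth of cultures given vehicle only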; settings: S. cerevisiae sgs1 mgt1 strain, hits give high values
How it was run: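 This yeast growth screen uses a strain with defined DNA-repair lesions; compound-treated growth is compared with vehicle-treated growth.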

[4] = NCI Yeast Anticancer Drug Screen. Data for the CLN2oe strain (AID 163);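 note: 0% = growth of vehicle-only control cultures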; settings: S. cerevisiae CLN2oe strain, hits give high values
How it was run: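 Cells of an engineered yeast line with disturbed cell-cycle regulation are treated with compound. Inhibition of growth is then calculated relative to the vehicle-treated reference.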

[5] = NCI Yeast Anticancer Drug Screen. Data for the cln2 rad14 strain (AID 165);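 note: 0% = growth equal to vehicle treated cultures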; settings: S. cerevisiae cln2 rad14 strain, hits give high values
How it was run: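 Strain: cln2 rad14 yeast, altered in cell cycle control and DNA damage repair. Read-out: growth inhibition vs vehicle.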

[6] = NCI Yeast Anticancer Drug Screen. Data for the bub3 strain (AID 167); settings: S. cerevisiae bub3 mutant strain, hits give high values
How it was run: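 Whole-cell yeast assay. The mutant strain was incubated with compounds, and growth inhibition was determined by comparison with vehicle-treated cells.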

[7] = NCI Yeast Anticancer Drug Screen. Data for the wt2 strain (AID 169);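 note: 0% = growth of vehicle-treated yeast cultures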; settings: S. cerevisiae wt2 strain growth inhibition, hits give high values
How it was run: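 Growth of compound-treated yeast is measured and expressed as inhibition relative to vehicle-only controls.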

[8] = NCI Yeast Anticancer Drug Screen. Data for the mlh1 strain (AID 171);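 note: 0% = growth of vehicle-treated control cultures of the same strain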; settings: S. cerevisiae mlh1 strain growth inhibition, hits give high values
How it was run: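 Test agents were incubated with yeast bearing a defined DNA damage repair or cell cycle control alteration; values are growth inhibition normalised to vehicle-treated cultures.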

[9] = NCI Yeast Anticancer Drug Screen. Data for the sgs1 strain (AID 173);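 note: 0% = growth of vehicle-only control cultures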; settings: S. cerevisiae sgs1 mutant, hits give high values
How it was run: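 Strain with an altered DNA repair or cell cycle pathway exposed to compound. Growth then measured. Value = inhibition versus vehicle control.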

[10] = NCI Yeast Anticancer Drug Screen. Data for the mlh1 rad18 strain (AID 175); settings: S. cerevisiae mlh1 rad18 strain growth inhibition, hits give high values
How it was run: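 A repair-deficient yeast strain is exposed to test compound, and growth is scored relative to vehicle-treated controls.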

[11] = NCI Yeast Anticancer Drug Screen. Data for the rad52 strain (AID 147);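 note: 0% = growth of vehicle-treated control cultures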; settings: S. cerevisiae rad52 mutant growth inhibition, hits give high values
How it was run: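 Growth of repair-deficient yeast cells was compared between compound-treated and vehicle-treated cultures to give percent inhibition.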

[12] = NCI Yeast Anticancer Drug Screen. Data for the wt1 strain (AID 149);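 note: 0% = growth of vehicle-treated wt1 cultures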; settings: S. cerevisiae wt1 strain (SPY 50644) growth inhibition, hits give high values
How it was run: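 Measured: growth of wt1 yeast under compound versus vehicle treatment, reported as inhibition.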

[13] = NCI Yeast Anticancer Drug Screen. Data for the rad50EPP+ strain (AID 151);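 note: 0% = growth of vehicle-treated control cultures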; settings: S. cerevisiae rad50 mutant strain, hits give high values
How it was run: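 Measured: growth inhibition of rad50EPP+ yeast. Reference: vehicle-treated controls. Screen uses strains with defined genetic alterations in DNA damage repair or cell cycle control.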

[14] = NCI Yeast Anticancer Drug Screen. Data for the mgt1 strain (AID 153); settings: S. cerevisiae mgt1 mutant growth inhibition, hits give high values
How it was run: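 Compounds were applied to mgt1 mutant yeast, and growth was then compared against vehicle-treated control cultures to give percent inhibition.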

[15] = NCI Yeast Anticancer Drug Screen. Data for the rad50 strain (AID 155);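 note: 0% = growth of vehicle-only cultures of the same strain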; settings: S. cerevisiae rad50 strain growth inhibition, hits give high values
How it was run: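 Growth of the mutant yeast was measured after compound exposure and referenced to vehicle-treated cultures.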

[16] = NCI Yeast Anticancer Drug Screen. Data for the rad18 strain (AID 177); settings: S. cerevisiae rad18 mutant growth inhibition, hits give high values
How it was run: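 DNA-repair-defective yeast; compound treatment; growth inhibition scored against vehicle.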

[17] = at 5.0 µM (retest, dose inferred, filed as 0.5)
[18] = at 50.0 µM (retest, dose inferred, filed as 5.0)

Measured: growth inhibition

CCCCCCCCCCCCCCCCCCN(C)CC(COP(=O)([O-])OCC[N+](C)(C)C)OC (centres undefined)
inactive: [1]; [17] 11% | [2]; at 1.2 µM 2% | [2]; at 3.7 µM 4% | [4]; at 1.2 µM 15% | [4]; at 3.7 µM 6% | [5]; [17] 22% | [6]; at 1.2 µM 9% | [6]; at 3.7 µM -8% | [6]; [17] 33% | [7]; at 1.2 µM -1% | [7]; at 3.7 µM 0% | [7]; at 11.0 µM -17% | [7]; at 33.0 µM 60% | [8]; at 1.2 µM 5% | [8]; at 3.7 µM 11% | [9]; at 1.2 µM -15% | [9]; at 3.7 µM -1% | [10]; [17] 7%
active: [1]; at 11.0 µM 94% | [1]; at 33.0 µM 99% | [1]; [18] 99% | [1]; at 50.0 µM 93.4% | [1]; at 100.0 µM 99% | [2]; at 11.0 µM 98% | [2]; at 33.0 µM 99% | [2]; at 100.0 µM 99% | [3]; [17] 78% | [3]; [18] 99% | [3]; at 50.0 µM 91.1% | [4]; at 11.0 µM 96% | [4]; at 33.0 µM 98% | [4]; at 100.0 µM 98% | [5]; [18] 98% | [5]; at 50.0 µM 89.8% | [6]; at 11.0 µM 98% | [6]; at 33.0 µM 98% | [6]; [18] 99% | [6]; at 50.0 µM 90% | [6]; at 100.0 µM 98% | [7]; at 100.0 µM 98% | [8]; at 11.0 µM 98% | [8]; at 33.0 µM 99% | [8]; at 100.0 µM 99% | [9]; at 11.0 µM 97% | [9]; at 33.0 µM 99% | [9]; at 100.0 µM 99% | [10]; [18] 98% | [10]; at 50.0 µM 89.5%

Cc1ccc(C2C(Cl)C(=O)N2n2cnc3ccccc3c2=O)cc1 (centres undefined)
active: [6]; [18] 84%
inactive: [11]; at 1.2 µM 6% | [11]; at 3.7 µM 11% | [11]; at 11.0 µM 8% | [11]; at 33.0 µM 9% | [11]; at 100.0 µM -8% | [12]; at 1.2 µM 8% | [12]; at 3.7 µM 14% | [12]; at 11.0 µM 19% | [12]; at 33.0 µM 6% | [12]; at 100.0 µM 6% | [13]; at 1.2 µM -13% | [13]; at 3.7 µM -6% | [13]; at 11.0 µM -3% | [13]; at 33.0 µM 34% | [13]; at 100.0 µM 51% | [14]; at 1.2 µM -15% | [14]; at 3.7 µM -11% | [14]; at 11.0 µM -23% | [14]; at 33.0 µM -19% | [14]; at 100.0 µM -27% | [15]; at 1.2 µM -2% | [15]; at 3.7 µM 0% | [15]; [17] 14% | [15]; at 11.0 µM -6% | [15]; at 33.0 µM -6% | [15]; [18] -4% | [15]; at 50.0 µM -15.2% | [15]; at 100.0 µM -20% | [1]; at 1.2 µM -6% | [1]; at 3.7 µM -12% | [1]; [17] -16% | [1]; at 11.0 µM -10% | [1]; at 33.0 µM -11% | [1]; [18] 10% | [1]; at 50.0 µM 12.5% | [1]; at 100.0 µM -15% | [2]; at 1.2 µM -15% | [2]; at 3.7 µM -19% | [2]; at 11.0 µM -9% | [2]; at 33.0 µM -12% | [2]; at 100.0 µM -4% | [3]; [17] -4% | [3]; [18] 20% | [3]; at 50.0 µM -0.75% | [4]; at 1.2 µM -23% | [4]; at 3.7 µM -43% | [4]; at 11.0 µM -18% | [4]; at 33.0 µM -54% | [4]; at 100.0 µM -20% | [5]; [17] 4% | [5]; [18] 28% | [5]; at 50.0 µM 6.4% | [6]; at 1.2 µM -10% | [6]; at 3.7 µM -7% | [6]; [17] 33% | [6]; at 11.0 µM 3% | [6]; at 33.0 µM 46% | [6]; at 50.0 µM 68.6% | [6]; at 100.0 µM 62% | [7]; at 1.2 µM -15% | [7]; at 3.7 µM -19% | [7]; at 11.0 µM -18% | [7]; at 33.0 µM -23% | [7]; at 100.0 µM -8% | [8]; at 1.2 µM -39% | [8]; at 3.7 µM -39% | [8]; at 11.0 µM -41% | [8]; at 33.0 µM -34% | [8]; at 100.0 µM -4% | [9]; at 1.2 µM 11% | [9]; at 3.7 µM 17% | [9]; at 11.0 µM 11% | [9]; at 33.0 µM 22% | [9]; at 100.0 µM 30% | [10]; [17] -9% | [10]; [18] 6% | [10]; at 50.0 µM -11.2% | [16]; at 1.2 µM -1% | [16]; at 3.7 µM 6% | [16]; at 11.0 µM -1% | [16]; at 33.0 µM -7% | [16]; at 100.0 µM -5%

C(=C\c1ccccc1)/COc1ccccc1C(N1CCOCC1)n1nc2ccccc2n1 (centres undefined)
active: [11]; at 33.0 µM 85% | [11]; at 100.0 µM 97% | [12]; at 33.0 µM 88% | [12]; at 100.0 µM 98% | [13]; at 100.0 µM 95% | [14]; at 33.0 µM 91% | [14]; at 100.0 µM 98% | [15]; at 33.0 µM 96% | [15]; [18] 98% | [15]; at 50.0 µM 98.1% | [15]; at 100.0 µM 97% | [1]; at 33.0 µM 86% | [1]; [18] 95% | [1]; at 50.0 µM 98.8% | [1]; at 100.0 µM 98% | [2]; at 33.0 µM 97% | [2]; at 100.0 µM 98% | [3]; [18] 97% | [3]; at 50.0 µM 97.9% | [4]; at 100.0 µM 93% | [5]; [18] 81% | [5]; at 50.0 µM 91.2% | [6]; at 33.0 µM 86% | [6]; [18] 98% | [6]; at 50.0 µM 98.3% | [6]; at 100.0 µM 97% | [7]; at 33.0 µM 95% | [7]; at 100.0 µM 99% | [8]; at 33.0 µM 93% | [8]; at 100.0 µM 97% | [9]; at 33.0 µM 96% | [9]; at 100.0 µM 99% | [10]; [18] 99% | [10]; at 50.0 µM 99% | [16]; at 33.0 µM 86% | [16]; at 100.0 µM 98%
inactive: [11]; at 1.2 µM 3% | [11]; at 3.7 µM 3% | [11]; at 11.0 µM 13% | [12]; at 1.2 µM 32% | [12]; at 3.7 µM 36% | [12]; at 11.0 µM 33% | [13]; at 1.2 µM -5% | [13]; at 3.7 µM 1% | [13]; at 11.0 µM 25% | [13]; at 33.0 µM 64% | [14]; at 1.2 µM 8% | [14]; at 3.7 µM 9% | [14]; at 11.0 µM 20% | [15]; at 1.2 µM -6% | [15]; at 3.7 µM -21% | [15]; [17] -9% | [15]; at 11.0 µM 8% | [1]; at 1.2 µM -19% | [1]; at 3.7 µM -13% | [1]; [17] 3% | [1]; at 11.0 µM -1% | [2]; at 1.2 µM -4% | [2]; at 3.7 µM 0% | [2]; at 11.0 µM 35% | [3]; [17] -1% | [4]; at 1.2 µM 0% | [4]; at 3.7 µM -9% | [4]; at 11.0 µM -10% | [4]; at 33.0 µM 11% | [5]; [17] 11% | [6]; at 1.2 µM 1% | [6]; at 3.7 µM -14% | [6]; [17] 3% | [6]; at 11.0 µM -4% | [7]; at 1.2 µM -4% | [7]; at 3.7 µM 1% | [7]; at 11.0 µM 25% | [8]; at 1.2 µM -2% | [8]; at 3.7 µM -2% | [8]; at 11.0 µM 37% | [9]; at 1.2 µM 23% | [9]; at 3.7 µM 22% | [9]; at 11.0 µM 54% | [10]; [17] 16% | [16]; at 1.2 µM -2% | [16]; at 3.7 µM -7% | [16]; at 11.0 µM 6%
